PPARg SRC-3 ag: promotes SRC-3 coactivator recruitment by human PPARgamma; P37231; biochemical PPARgamma/SRC-3 coactivator recruitment assay; activation, % at 8 µM; 0.26% of 200,000 active; AID 731; in the data active means activation above about 23%
Target sequence (P37231 whole entry, looked up): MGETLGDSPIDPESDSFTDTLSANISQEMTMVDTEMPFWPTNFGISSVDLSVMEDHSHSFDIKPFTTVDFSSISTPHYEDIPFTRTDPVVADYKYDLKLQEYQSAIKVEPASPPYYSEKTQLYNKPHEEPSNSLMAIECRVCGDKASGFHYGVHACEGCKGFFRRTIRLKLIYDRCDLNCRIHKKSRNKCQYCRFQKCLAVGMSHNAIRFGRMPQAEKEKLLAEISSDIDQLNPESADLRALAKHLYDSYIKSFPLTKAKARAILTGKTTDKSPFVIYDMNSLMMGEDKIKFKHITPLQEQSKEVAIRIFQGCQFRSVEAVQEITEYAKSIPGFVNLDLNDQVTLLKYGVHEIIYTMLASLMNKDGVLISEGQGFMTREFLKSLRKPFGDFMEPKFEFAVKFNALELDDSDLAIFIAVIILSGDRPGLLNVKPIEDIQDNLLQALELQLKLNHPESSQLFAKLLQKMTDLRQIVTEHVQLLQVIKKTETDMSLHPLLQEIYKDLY
SRC1 TRFRET art: flags TR-FRET format artefacts in PPARgamma SRC-1 recruitment agonist screen; 0.34% of 99,000 active; TR-FRET ratio at 8 µM; TR-FRET detection artefact counter-screen, emission ratio; active compounds read high; in the data active means TR-FRET ratio above about 2300
PPARg SRC-1 ag: PPARgamma-driven SRC-1 recruitment agonism | PPARgamma-SRC-1 coactivator recruitment biochemical assay | activation, % at 8 µM | 0.41% of 200,000 active | AID 631; in the data active means activation above about 19%
PPARg SRC2 recr: promotes SRC-2 coactivator recruitment by human PPARgamma. PPARgamma LBD-SRC-2 recruitment, biochemical. activation, % at 8 µM. 0.34% of 200,000 active; in the data active means activation above about 22%
SRC3 TRFRET art: TR-FRET artefact, counter-screen to PPARgamma/SRC-3 agonist assay | 0.39% of 99,000 active | TR-FRET ratio at 8 µM | PPARgamma/SRC-3 format; active compounds read high | AID 1048
TR-FRET SRC-2 ct: flags TR-FRET format artefacts in PPARgamma SRC-2 recruitment agonist screen; TR-FRET artefact counter-screen; active compounds read high; 0.4% of 200,000 active; TR-FRET ratio at 8 µM
A number is an active result. Shown are actives, neighbours in structure and some others; about 0.84% of the full set was active somewhere. Unless noted, no stated cut-off is given here; in the data, active means TR-FRET ratio above about 2000; inactive means the rest.

What do the screens show for `CC1C(Br)C(=O)NC(=O)N1Cc1ccccc1` (stereo unspecified)?
PPARg SRC-3 ag: inactive; SRC1 TRFRET art: inactive; PPARg SRC-1 ag: 21; PPARg SRC2 recr: inactive; SRC3 TRFRET art: inactive; TR-FRET SRC-2 ct: inactive

How did CCCc1nc2ccc(NC(=O)NCCC(=O)OCC)cc2c(=O)n1Cc1cccc(Cl)c1 do in these assays?
PPARg SRC-3 ag: inactive; PPARg SRC-1 ag: inactive; PPARg SRC2 recr: inactive; TR-FRET SRC-2 ct: inactive

Results for CN1CCS/C1=C\C=C1/SC(=S)N(CC(=O)O)C1=O ?
PPARg SRC-3 ag: inactive; SRC1 TRFRET art: inactive; PPARg SRC-1 ag: 24; PPARg SRC2 recr: inactive; SRC3 TRFRET art: inactive; TR-FRET SRC-2 ct: inactive

Results for O=C(CSc1ccc(Br)c2cccc(Cl)c12)Nc1ccc(S(=O)(=O)Nc2nccs2)cc1 ?
PPARg SRC-3 ag: inactive; SRC1 TRFRET art: 2830; PPARg SRC-1 ag: 30; PPARg SRC2 recr: inactive; SRC3 TRFRET art: 2321; TR-FRET SRC-2 ct: 1982

What do the screens show for `Cc1ccc(-c2[nH]c(=S)[nH]c(=O)c2C#N)cc1`?
PPARg SRC-3 ag: inactive; SRC1 TRFRET art: 2571; PPARg SRC-1 ag: inactive; PPARg SRC2 recr: inactive; SRC3 TRFRET art: 2293; TR-FRET SRC-2 ct: 2179

Results for CC(CCc1ccccc1)NC(=O)C(=O)N1CCOCC1 (stereo unspecified) ?
PPARg SRC-3 ag: inactive; SRC1 TRFRET art: inactive; PPARg SRC-1 ag: inactive; PPARg SRC2 recr: inactive; SRC3 TRFRET art: inactive; TR-FRET SRC-2 ct: inactive

Results for O=C(Nc1nc2ccccc2c(=O)[nH]1)c1ccccc1SCc1ccccc1 ?
PPARg SRC-3 ag: inactive; SRC1 TRFRET art: inactive; PPARg SRC-1 ag: inactive; PPARg SRC2 recr: inactive; SRC3 TRFRET art: 2104; TR-FRET SRC-2 ct: inactive

Results for Cn1c(C(=O)N2CCN(Cc3ccc4c(c3)OCO4)CC2)cc2c(=O)n(C)c3ccccc3c21 ?
PPARg SRC-3 ag: inactive; PPARg SRC-1 ag: inactive; PPARg SRC2 recr: inactive; TR-FRET SRC-2 ct: inactive

Results for O=C(N/N=C/c1cn(-c2ccccc2)nc1-c1cccnc1)c1cccnc1 ?
PPARg SRC-3 ag: inactive; SRC1 TRFRET art: 2335; PPARg SRC-1 ag: inactive; PPARg SRC2 recr: inactive; SRC3 TRFRET art: inactive; TR-FRET SRC-2 ct: inactive

What do the screens show for `COCCn1c(=NC(=O)c2cc(-c3cccs3)nc3ccccc23)sc2cc(S(N)(=O)=O)ccc21`?
PPARg SRC-3 ag: inactive; SRC1 TRFRET art: inactive; PPARg SRC-1 ag: inactive; PPARg SRC2 recr: inactive; SRC3 TRFRET art: inactive; TR-FRET SRC-2 ct: inactive

Results for CCOC(=O)CC(=O)CSc1nc(-c2ccccc2)cc(-c2ccccc2)c1C#N ?
PPARg SRC-3 ag: inactive; SRC1 TRFRET art: inactive; PPARg SRC-1 ag: inactive; PPARg SRC2 recr: inactive; SRC3 TRFRET art: 2399; TR-FRET SRC-2 ct: 2021

Results for Nn1c(-c2ccco2)n[nH]c1=S ?
PPARg SRC-3 ag: inactive; PPARg SRC-1 ag: inactive; PPARg SRC2 recr: inactive; TR-FRET SRC-2 ct: inactive

What do the screens show for `C#CCONC(=O)c1cc(OCC(F)(F)F)ccc1OCC(F)(F)F`?
PPARg SRC-3 ag: inactive; PPARg SRC-1 ag: inactive; PPARg SRC2 recr: inactive; TR-FRET SRC-2 ct: inactive

What do the screens show for `CCc1ccc(C(=O)COC(=O)c2ccc(Cl)nc2)cc1`?
PPARg SRC-3 ag: inactive; SRC1 TRFRET art: inactive; PPARg SRC-1 ag: inactive; PPARg SRC2 recr: inactive; SRC3 TRFRET art: inactive; TR-FRET SRC-2 ct: inactive

Results for CC1c2nc3ccccc3n2C(CC(=O)NC2CC2)C(=O)N1Cc1ccccc1 (stereo unspecified) ?
PPARg SRC-3 ag: inactive; SRC1 TRFRET art: inactive; PPARg SRC-1 ag: inactive; PPARg SRC2 recr: inactive; SRC3 TRFRET art: inactive; TR-FRET SRC-2 ct: inactive

What do the screens show for `COc1ccc([N+](=O)[O-])cc1NC(=O)c1ccc(-n2nc(C)cc2C)cc1`?
PPARg SRC-3 ag: inactive; SRC1 TRFRET art: inactive; PPARg SRC-1 ag: inactive; PPARg SRC2 recr: inactive; SRC3 TRFRET art: inactive; TR-FRET SRC-2 ct: inactive

What do the screens show for `C[C@@H](C(=O)N[C@H](C(=O)O)c1ccccc1)n1nnc2ccccc2c1=O`?
PPARg SRC-3 ag: inactive; SRC1 TRFRET art: inactive; PPARg SRC-1 ag: inactive; PPARg SRC2 recr: inactive; SRC3 TRFRET art: inactive; TR-FRET SRC-2 ct: inactive

What do the screens show for `CCOC(=O)CCNC(=O)N1CCCC(CNS(=O)(=O)c2cccs2)C1` (stereo unspecified)?
PPARg SRC-3 ag: inactive; SRC1 TRFRET art: inactive; PPARg SRC-1 ag: inactive; PPARg SRC2 recr: inactive; SRC3 TRFRET art: inactive; TR-FRET SRC-2 ct: inactive

How did C#CCNC(=O)C1=C[C@@H](c2coc3ccccc3c2=O)C[C@@H](OCc2ccc(CO)cc2)O1 do in these assays?
PPARg SRC-3 ag: inactive; SRC1 TRFRET art: inactive; PPARg SRC-1 ag: inactive; PPARg SRC2 recr: inactive; SRC3 TRFRET art: inactive; TR-FRET SRC-2 ct: inactive

How did CCc1ccc(S(=O)(=O)c2ccc(-n3nc(C)cc3N)cc2)cc1 do in these assays?
PPARg SRC-3 ag: inactive; SRC1 TRFRET art: inactive; PPARg SRC-1 ag: inactive; PPARg SRC2 recr: inactive; SRC3 TRFRET art: inactive; TR-FRET SRC-2 ct: inactive

What do the screens show for `Cc1ccc(S(=O)(=O)NCCn2c(C)cc3ccccc32)cc1`?
PPARg SRC-3 ag: inactive; PPARg SRC-1 ag: inactive; PPARg SRC2 recr: inactive; TR-FRET SRC-2 ct: 2803

What do the screens show for `O=C1CCCN1CCNC(=S)Nc1ccccc1`?
PPARg SRC-3 ag: inactive; PPARg SRC-1 ag: inactive; PPARg SRC2 recr: inactive; TR-FRET SRC-2 ct: inactive

What do the screens show for `Cc1sc(-n2c(C)cc(/C=N/n3cnnc3)c2C)c(C#N)c1C`?
PPARg SRC-3 ag: 29; PPARg SRC-1 ag: inactive; PPARg SRC2 recr: inactive; TR-FRET SRC-2 ct: inactive

What do the screens show for `Cc1cc(OCC(=O)Nc2cc(-c3nn4c(C)nnc4s3)ccc2C)ccc1Cl`?
PPARg SRC-3 ag: inactive; PPARg SRC-1 ag: 89; PPARg SRC2 recr: inactive; TR-FRET SRC-2 ct: inactive

Results for COc1cc(-c2nc3ccccn3c2/N=C/c2ccc(F)cc2)ccc1O ?
PPARg SRC-3 ag: inactive; SRC1 TRFRET art: inactive; PPARg SRC-1 ag: inactive; PPARg SRC2 recr: inactive; SRC3 TRFRET art: inactive; TR-FRET SRC-2 ct: inactive

What do the screens show for `O=C(Nc1cccnc1)c1cc(-c2ccc3c(c2)OCO3)on1`?
PPARg SRC-3 ag: inactive; PPARg SRC-1 ag: inactive; PPARg SRC2 recr: inactive; TR-FRET SRC-2 ct: 1992

What do the screens show for `COc1ccccc1-c1n[nH]c(=S)n1N`?
PPARg SRC-3 ag: inactive; SRC1 TRFRET art: inactive; PPARg SRC-1 ag: inactive; PPARg SRC2 recr: inactive; SRC3 TRFRET art: inactive; TR-FRET SRC-2 ct: inactive

What do the screens show for `CCCCOc1ccc(C(=O)N/C(=C/C=C/c2ccccc2)C(=O)O)cc1`?
PPARg SRC-3 ag: 30; SRC1 TRFRET art: inactive; PPARg SRC-1 ag: inactive; PPARg SRC2 recr: inactive; SRC3 TRFRET art: inactive; TR-FRET SRC-2 ct: inactive

What do the screens show for `Brc1ccc(-c2csc(N/N=C/c3ccco3)n2)cc1`?
PPARg SRC-3 ag: inactive; SRC1 TRFRET art: inactive; PPARg SRC-1 ag: inactive; PPARg SRC2 recr: 22; SRC3 TRFRET art: inactive; TR-FRET SRC-2 ct: inactive
